# Data as given in PubChem BioAssay (NCATS).
# Values joined by “and” are separate entries in the source; they are usually repeats but may differ in a detail not shown here. Equal entries are not always repeated. Inconclusive results are not listed. Where a call stands in place of a potency, no number is given. Values without a mark were called inactive. Active and inactive are the calls of the source. Unless noted, the call rests on the fitted dose curve; in most records, active means well fitted curve in the direction sought with a large enough effect; inconclusive means small, poorly fitted or top-dose-only effect, or another doubt; inactive means no such curve, though single readings can be large; an effect the other way counts as inactive or inconclusive.
# What was measured:
# [1] = Cell Viability - Jurkat (AID 426;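 active means dose-dependent loss of cell ATP signal giving a full or clear fitted curve, ranked by lower potency value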;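 further: potency means the concentration at half of the fitted maximal effect; cells exposed to compound for 40 hours at 37 °C before ATP read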); conditions: qHTS
# Outline: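 Cytotoxicity was scored as loss of cellular ATP, measured by luciferase-based luminescence, in Jurkat clone E6-1 cells after 40 h compound treatment; tamoxifen and doxorubicin served as positive controls.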
# [2] = Cell Viability - NIH 3T3 (AID 541); conditions: NIH 3T3 cell viability, qHTS; activity change, negative = cytotoxicity: at 92.2 µM (top of the series);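 further: cells exposed to compound for 40 hours; nearly all actives have a fitted effect of over 25% in size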
# Outline: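 In this cytotoxicity screen, acute toxicity is scored as an ATP drop measured by CellTiter-Glo in NIH 3T3 fibroblasts following a 40 hr, 37 °C incubation with compound.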
# [3] = Cell Viability - HUV-EC-C (AID 542);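 further: cells exposed to compound for 40 hours; nearly all actives have a fitted effect of over 35% in size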
# Outline: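 Concentration-dependent ATP loss in HUV-EC-C cells is the measure. Exposure lasts 40 hr at 37 °C; luminescence follows CellTiter-Glo addition, and Hill fits give AC50.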
# [4] = Cellular Toxicity (caspase-3) Jurkat (AID 655); conditions: Jurkat caspase-3 activation, luminescence; caspase-3 activation: at 92.2 µM (top of the series), DMSO = 0%, tamoxifen = 100%;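 further: cells exposed to compound for 16 h at 37 °C before reading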
# Outline: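 Jurkat cells (5000/well) in complete medium exposed 16 h at 37 C; caspase-3/7 activity read by Caspase-Glo luminescence after 20 min at room temperature. Normalized to DMSO and 100 uM tamoxifen; AC50 from Hill fits.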
# [5] = Cell Viability - LYMP2-005 (AID 967)
# Outline: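 Human lymphoblastoid LYMP2-005 cells, 2,500 per well in complete medium, rested 5 h at 37C then compound-treated 24 h at 37C. Intracellular ATP read by CellTiter-Glo luminescence after 30 min at room temperature; AC50 from Hill-equation fits of concentration-response data.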
# [6] = Cell Viability - LYMP2-015 (AID 971); further: nearly all actives have a fitted effect of over 55% in size
# Outline: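 AC50 values reflect Hill-model fits of ATP-based luminescence (CellTiter-Glo) from a human lymphoblastoid line, 2500 cells/well, treated 24 hr at 37 C.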
# [7] = Cell Viability - LYMP2-014 (AID 983); further: nearly all actives have a fitted effect of over 50% in size
# Outline: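 Quantitative HTS in lymphoblastoid cells: 24 hr compound exposure, then CellTiter-Glo ATP luminescence. Positive control was tetraoctylammonium bromide, 6.4pM to 92 uM.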
# [8] = Cell Viability - LYMP2-020 (AID 986); further: nearly all actives have a fitted effect of over 55% in size
# Outline: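 Cells at 2500 per well receive a 24 hr compound exposure at 37 C. Viability is measured as ATP-dependent luciferase luminescence, with AC50 modeled from qHTS concentration-response curves.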
# [9] = target: Glucocorticoid receptor (Homo sapiens) (UniProt P04150); experiment: qHTS assay for small molecule agonists of glucocorticoid receptor signaling (AID 588532; active means well fitted curve in the direction sought with a large enough effect in the signal ratio, with a control signal flat; the % refers to the signal ratio); conditions: HeLa MMTV-bla, beta-lactamase ratio, agonist, 18 h; active compounds read high; percent of dexamethasone control, DMSO zero
# Outline: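 Cells were plated and rested 3-5 h at 37 C, compounds were added in titration and incubated 18 h, then CCF4 substrate was loaded for 2 h at RT before reading blue/green fluorescence. EC50 came from Hill-equation fitting.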
# [10] = qHTS assay for small molecule disruptors of the mitochondrial membrane potential - 1 hr assay (AID 651754; calls by dose curve; further: nearly all actives have a fitted effect of over 35% in size; further: potency means the concentration at half of the fitted maximal effect)
# Outline: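 In this qHTS format, a 1 hr compound treatment of HepG2 cells precedes Mito-MPS staining, and membrane potential is judged from aggregate (red) against monomer (green) fluorescence intensity.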
# [11] = Cellular Toxicity (caspase-3) Hek293 (AID 664); conditions: HEK293 caspase-3 activation, DMSO = 0%, 100 µM tamoxifen = 100%; at 92.2 µM (top of the series);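 further: cells exposed to compound for 16 h at 37 °C before readout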
# Outline: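 Apoptosis readout: Caspase-Glo 3/7 signal in human HEK293 cells following 16-hour compound incubation. Responses scaled between DMSO baseline and 100 uM tamoxifen.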
# [12] = Cellular Toxicity (caspase-3) NIH 3T3 (AID 666);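 further: caspase signal read after 16 h compound exposure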
# Outline: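 Activity: caspase-3/7 induction, NIH 3T3 cells, 16 hr treatment at 37°C, luminescent Caspase-Glo detection; AC50 via Hill equation.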
# [13] = Cell Viability - LYMP2-001 (AID 921); further: nearly all actives have a fitted effect of over 70% in size; further: potency means the concentration at half of the fitted maximal effect
# Outline: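 Human lymphoblastoid LYMP2-001 cells, 2500 per well, in complete medium, treated 24 h at 37 C. Viability from cellular ATP by CellTiter-Glo luminescence; AC50 from Hill-equation fits of qHTS concentration-response.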
# [14] = Cell Viability - LYMP2-002 (AID 977);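 further: compound exposure lasted 24 h at 37 °C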
# Outline: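 Human lymphoblastoid cells, 2500/well, complete medium; 5 h 37 C settle; compound 24 h 37 C; CellTiter-Glo, 30 min RT; luminescence. Decrease in ATP = cytotoxicity; AC50 via Hill equation.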
# [15] = Cell Viability - LYMP2-006 (AID 978);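 further: cells exposed to compound for 24 hours; nearly all actives have a fitted effect of over 60% in size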
# Outline: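 Human lymphoblastoid cells (LYMP2-006), 2500/well in complete medium, were treated with compound for 24 hr at 37 C. Cellular ATP was read by CellTiter-Glo luminescence after 30 min, and AC50 values came from Hill-equation fits of concentration-response data.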
# [16] = target: Thyroid hormone receptor beta (Homo sapiens) (UniProt P10828); experiment: qHTS assay for small molecule antagonists of thyroid hormone receptor beta signaling (AID 588547; active means well fitted inhibition curve with a large enough effect in the signal ratio, with a control signal flat, not every such curve was filed as active; the % refers to the signal ratio;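 further: cells stimulated with 0.4 nM T3 agonist during compound exposure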); conditions: TR-UAS-bla HEK293, beta-lactamase ratio, antagonist mode, 18 h
# Outline: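 TR-UAS-bla GripTite HEK293 cells in 2% charcoal/dextran FBS medium; compounds 0.59 nM to 92 uM with T3 at 0.4nM final, 18 h at 37 C. Beta-lactamase read by CCF4 fluorescence (460/530 nm); Hill fits gave IC50 and efficacy.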
# [17] = qHTS assay for small molecule activators of the nuclear factor-kappa B (NF-kB) signaling pathway (AID 651749; active means well fitted activation curve with a large enough effect in the signal ratio; the % refers to the signal ratio); conditions: NF-kB-bla ME-180 cells, beta-lactamase FRET ratio, 16 h; active compounds read high
# Outline: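 NF-kB-bla ME-180 cells, 2,000/well; 23 nL compound or DMSO pinned; 16 hr, 37C/5% CO2; beta-lactamase FRET read-out.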
# Chain of Thyroid hormone receptor beta (Homo sapiens) (P10828 whole entry, looked up): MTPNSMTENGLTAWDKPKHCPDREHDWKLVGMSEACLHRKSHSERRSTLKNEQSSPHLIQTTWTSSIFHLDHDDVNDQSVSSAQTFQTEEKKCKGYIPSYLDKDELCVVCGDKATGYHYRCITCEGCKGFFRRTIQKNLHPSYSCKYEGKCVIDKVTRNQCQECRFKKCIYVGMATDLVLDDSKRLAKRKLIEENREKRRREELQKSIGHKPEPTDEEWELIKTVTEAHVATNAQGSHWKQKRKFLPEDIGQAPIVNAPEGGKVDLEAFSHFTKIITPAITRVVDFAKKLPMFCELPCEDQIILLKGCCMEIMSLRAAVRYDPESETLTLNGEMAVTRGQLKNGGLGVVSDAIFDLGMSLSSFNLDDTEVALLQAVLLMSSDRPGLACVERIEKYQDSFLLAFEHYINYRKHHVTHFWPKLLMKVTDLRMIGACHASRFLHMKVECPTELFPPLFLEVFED
# Chain of Glucocorticoid receptor (Homo sapiens) (P04150 whole entry, looked up): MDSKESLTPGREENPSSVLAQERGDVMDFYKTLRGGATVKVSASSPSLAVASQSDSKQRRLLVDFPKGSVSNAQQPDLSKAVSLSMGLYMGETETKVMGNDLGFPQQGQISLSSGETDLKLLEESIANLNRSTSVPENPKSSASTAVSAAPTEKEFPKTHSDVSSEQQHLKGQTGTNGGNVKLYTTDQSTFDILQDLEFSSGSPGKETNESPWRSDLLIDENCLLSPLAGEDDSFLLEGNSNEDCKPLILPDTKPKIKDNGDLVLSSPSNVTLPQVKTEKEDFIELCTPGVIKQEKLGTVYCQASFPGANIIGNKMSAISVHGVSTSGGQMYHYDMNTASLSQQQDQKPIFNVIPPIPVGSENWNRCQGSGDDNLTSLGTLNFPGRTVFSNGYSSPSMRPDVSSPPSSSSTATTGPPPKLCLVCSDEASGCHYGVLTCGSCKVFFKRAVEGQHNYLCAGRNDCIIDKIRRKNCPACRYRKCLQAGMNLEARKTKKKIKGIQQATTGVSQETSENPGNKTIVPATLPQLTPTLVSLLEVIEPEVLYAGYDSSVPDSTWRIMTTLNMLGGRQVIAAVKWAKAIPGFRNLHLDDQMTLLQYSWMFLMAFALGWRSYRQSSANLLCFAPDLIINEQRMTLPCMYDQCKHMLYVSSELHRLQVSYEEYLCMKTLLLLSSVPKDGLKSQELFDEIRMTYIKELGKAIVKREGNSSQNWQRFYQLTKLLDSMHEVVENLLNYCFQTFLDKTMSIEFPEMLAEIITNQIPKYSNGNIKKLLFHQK
SMILES,Potency [1],Potency [2],Potency [3],caspase-3 activation [4],Potency [5],Potency [6],Potency [7],Potency [8],activation [9],Potency [10],caspase-3 activation [11],Potency [12],Potency [13],Potency [14],Potency [15],activity change % (negative = inhibition) [16],activation [17]
Clc1ccccc1,> 92 µM,inactive,inactive,1.44%,inactive,inactive,inactive,inactive,-4.89%,inactive,,,,,,,
ClCC(Cl)CCl,,inactive,inactive,1.95%,inactive,,,inactive,-1.49% and -1.66%,inactive,1.26%,inactive,inactive,inactive,inactive,0.0158% and 2.43%,
C=CCCl,> 92 µM,inactive,inactive,0.433%,inactive,inactive,inactive,inactive,2.78%,inactive,,,inactive,inactive,,-1.64%,-0.803%
Oc1ccc(Cl)c(Cl)c1Cl,,inactive,inactive,,inactive,inactive,,,6.93%,42.2 µM (active),,inactive,,inactive,inactive,14.5%,-0.348%
CCBr,> 92 µM,,inactive,,,inactive,inactive,,4.52%,inactive,,inactive,,inactive,inactive,-4.65%,-0.926%
CNC(=O)O/N=C/C(C)(C)S(C)=O (configuration not stated),> 92 µM,,,,inactive,,,,15.3% and 5.05%,inactive,-2.67%,inactive,inactive,,inactive,6.05% and 1.68%,-0.721% and -0.0233%
CN(C)c1ccc(N(C)C)cc1,,,inactive,1.91%,,,,,1.15%,inactive,-1.04%,,50.1 µM (active),,,-0.335%,0.946%
ClCC(Br)CBr (configuration not stated),,inactive,inactive,0.662%,,,inactive,inactive,-3.35%,inactive,0.439%,inactive,inactive,,inactive,6.39%,-0.578%
CCOP(=S)(OCC)SCCSCC,,inactive,inactive,-2.31%,,inactive,inactive,inactive,13.6%,inactive,0.951%,inactive,inactive,inactive,inactive,6.91% and -9.69%,-0.799% and -0.139%
Nc1cc(Cl)cc(Cl)c1,> 92 µM,inactive,inactive,,inactive,inactive,inactive,inactive,,inactive,1.09%,inactive,inactive,inactive,inactive,,0.8%
N#CCCC#N,> 92 µM,inactive,inactive,-0.151%,inactive,inactive,,inactive,,,1.14%,,inactive,inactive,inactive,5.23%,0.61%
C/C=C/C=O,> 92 µM,inactive,inactive,0.559%,inactive,inactive,,,3.01%,,-1.23%,inactive,,inactive,inactive,-1.85%,0.438%
CC[N+](=O)[O-],,inactive,inactive,1.63%,inactive,,inactive,,5.8%,inactive,3.71%,,inactive,inactive,inactive,-0.712%,1.19%
c1ccc2c(c1)CCNC2,> 92 µM,inactive,inactive,0.933%,inactive,,inactive,inactive,,,,inactive,inactive,inactive,inactive,,0.526%
Nc1ccc(Cc2ccc(N)c(Cl)c2)cc1Cl,,,,,inactive,inactive,inactive,inactive,-1.55%,inactive,1.19%,inactive,inactive,inactive,,,
O=[N+]([O-])CCO,> 92 µM,inactive,,-0.445%,,,inactive,inactive,-6.62%,,0.0344%,inactive,inactive,inactive,inactive,2.47%,-0.859%
CC(=O)CCC(C)=O,> 92 µM,inactive,,0.378%,inactive,inactive,,inactive,-5.45%,inactive,0.261%,inactive,inactive,inactive,inactive,15%,0.108%
COc1ccccc1N,> 92 µM,,,5.87%,,inactive,inactive,inactive,,inactive,1.4%,inactive,inactive,inactive,inactive,,
O=[N+]([O-])c1ccccc1O,> 92 µM,,inactive,1.37%,inactive,inactive,inactive,,0.494%,inactive,-0.522%,inactive,inactive,inactive,inactive,,
Oc1c(Cl)cccc1Cl,> 92 µM,inactive,inactive,2.96%,inactive,inactive,inactive,inactive,,inactive,1.84%,,,inactive,inactive,-18.9%,-0.406%
COc1cc(-c2ccc(N)c(OC)c2)ccc1N,> 92 µM,,inactive,-0.124%,inactive,inactive,inactive,,,37.6 µM (active),-1.4%,,inactive,inactive,inactive,,0.354% and 3.2% and 2.92%
COC(=O)c1ccccc1N,> 92 µM,,,1.63%,inactive,,inactive,inactive,-6.23%,,-1.69%,inactive,,,inactive,-1.98%,-0.425%
CC(Cl)(Cl)Cl,,inactive,inactive,-0.991%,,inactive,inactive,inactive,,inactive,-1.64%,inactive,inactive,inactive,,0.316% and -7.15%,-0.312% and 0.328%
